In the supplement of paper PMC4954754:
“And” between values parts separate entries of the source, which are not always exact repeats. Equal entries are not always repeated. ± gives the uncertainty stated by the source.

Tested on: HEK293T-Rex ERSE-FLuc
Assay: ERSE-FLuc reporter activation, triplicate confirmation, relative to 500 nM thapsigargin (% of thapsigargin); higher = stronger ATF6/ERSE reporter activation
Details: 6.8 µM; 18 h; screen: confirmation
Method: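 HEK293T-Rex cells stably expressing the ERSE-firefly luciferase (BiP promoter, ATF6-preferring) or XBP1-splicing Renilla luciferase (IRE1/XBP1s) reporter, 1536-well plates, compound at 6.8 µM for 18 hr at 37 °C; luminescence read […] and expressed as % activation = 100*(compound - median DMSO)/(median 500 nM thapsigargin - median DMSO). Primary screen was single-pass; confirmation screen in triplicate (mean ± SD).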

Which ERSE-FLuc reporter activation does the source give for `CNc1ccc2oc(C[C@H]3O[C@@]4(CC[C@H]3C)O[C@H]([C@H](C)C(=O)c3ccc[nH]3)[C@H](C)C[C@H]4C)nc2c1C(=O)O` here?
Its ERSE-FLuc reporter activation is 63.9 ± 3.1.

With `O=C(CCCN1CCC2(CC1)C(=O)NCN2c1ccccc1)c1ccc(F)cc1` as the compound, how does the ERSE-FLuc reporter activation read?
The ERSE-FLuc reporter activation was 163 ± 21.

For `CC(=O)NC1C(OC2OC(CC(O)C3OC(n4ccc(=O)[nH]c4=O)C(O)C3O)C(O)C(O)C2NC(=O)/C=C\CCCCCCCCCC(C)C)OC(CO)C(O)C1O` (stereo not given), which ERSE-FLuc reporter activation is on record?
The ERSE-FLuc reporter activation was 162 ± 5.7.

Which ERSE-FLuc reporter activation does the source give for `C/C=C(/C)C(=O)O[C@H]1C(C)=C2[C@H]([C@@H]1OC(=O)CCCCCCC)[C@@](C)(OC(C)=O)C[C@H](OC(=O)CCC)[C@@]1(O)[C@H]2OC(=O)[C@@]1(C)O` here?
Its ERSE-FLuc reporter activation is 109 and 88.

How did the ERSE-FLuc reporter activation turn out when `O=C(CCCN1CCC2(CC1)C(=O)N(Cc1cccc(F)c1)CN2c1ccccc1)c1ccc(F)cc1` was run?
The ERSE-FLuc reporter activation was 215 ± 16.
